Screening data from PubChem BioAssay.
Rows were chosen to be rich in hits. Some 3.5% of all compounds tested hit in one or more screens of this group.
mHTT-CaM PPI inh – inhibitors of human mutant huntingtin-calmodulin interaction. P42858. AlphaScreen His-mHTT/GST-CaM binding, luminescence. inhibition, % at 15 µM. actives 3.6% (n = 190,000). AID 1671202;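 note: 0% = both proteins with DMSO and 100% = one protein alone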
Pf apPOL inh – Pf-apPOL DNA polymerase inhibition | Recombinant Pf-apPOL, molecular beacon fluorescence, 1.5 h | actives 0.25% (n = 210,000) | inhibition, % at 10 µM
Starred values were filed as active, the others as inactive; . = not tested or not shown. Cut-off read from the data, not from the text of the source: active = inhibition above about 50%; inactive = the rest.

SMILES	mHTT-CaM PPI inh	Pf apPOL inh
COc1ccc(OC(NC(=O)/C=C/c2ccccc2)C(Cl)(Cl)Cl)cc1 (stereo unspecified)	51*	1
O=S1(=O)C=C(Sc2cccc3cccnc23)c2ccccc21	68*	6
O=C1OCCN1C(=O)[C@H]1[C@H](c2ccccc2)C(c2ccc(F)cc2)=NN1c1ccc(Br)cc1	31	-1
CCCC1c2cccn2CCN1C(=O)Nc1ccc(F)cc1 (stereo unspecified)	9	-5
Cc1ccccc1C(=O)N1CCN(c2nc(CN3CCCCC3)cs2)CC1	8	-5
COc1cccc(Oc2coc3cc(OC(=O)C=Cc4ccccc4)ccc3c2=O)c1	62*	-6
CCCCC1(CC(=O)Nc2ccc(F)cc2)C(=O)N(c2ccccc2)N(c2ccccc2)C1=O	98*	-1
COc1ccc([C@H]2C[C@@H](n3cc(-c4ccc(F)cc4)nn3)[C@H](O)CN2Cc2cccs2)cc1	-1	2
COc1ccc(CN(CCC2(Cc3ccccc3)CCOC(C)(C)C2)C(C)=O)cc1 (stereo unspecified)	12	2
O=C1Nc2ccc(Br)cc2/C1=C/c1ccc([N+](=O)[O-])o1	71*	-7
CCc1cc(-c2n[nH]c(C)c2-c2nc3ccccc3s2)c(O)cc1OC	98*	-1
Cc1ccc(CN2CCC(C(=O)N3CCN(c4ccccc4F)CC3)CC2)cc1	16	-4
O=[N+]([O-])c1cccc2ccc(Nc3ccccn3)nc12	14	3
COCCN=C1Nc2ccccc2NC12CCCN(C(=O)Nc1ccc(OC)cc1C)C2 (stereo unspecified)	70*	-2
COc1ccccc1NS(=O)(=O)c1ccc2[nH]c3c(c2c1)CCCCC3	97*	-2
COc1ccccc1C(=O)N1CCc2c(c(C(=O)NCc3ccc(Cl)cc3)nn2C)C1	80*	4
CCOc1ccc(CN2CCC(C(=O)NCCc3ccccc3)CC2)cc1	-1	8
O=C(CN1CCN(c2ccc(F)cc2)CC1)Nc1ccc(Cl)c(Cl)c1	58*	4
O=C(COc1ccc(F)cc1)N1CCC(n2nc(-c3ccsc3)ccc2=O)CC1	92*	-4
CCC1CN(C(=O)Nc2cc(F)ccc2F)c2ccccc2O1 (stereo unspecified)	-52	0
CCOC(=O)c1csc(NC(=O)c2cccc(N3C(=O)CCC3=O)c2)n1	4	-3
N#C/C(C(N)=O)=C1\Oc2c(cc(O)cc2-c2ccccc2)S1	31	-8
COc1ccccc1C(=O)N1CCC2(CC1)NC(=O)c1cc(F)ccc1N2C	4	1
COc1ccc(NC(=O)c2c(NC(C)=O)sc3c2CCCC3)c(OC)c1	-1	-2
COCCNC(=O)Cn1nc([N+](=O)[O-])c(Br)c1C	-3	3
SMILES	mHTT-CaM PPI inh	Pf apPOL inh
CCOc1cc(/C=C2\C(=O)NN(c3ccc(C)c(C)c3)C2=O)cc(Cl)c1OCC	63*	-2
CC(=O)N(C)c1ccc(N=C2C(=O)Nc3cc(Br)c(C)cc32)cc1	5	-9
CC1(C)C(=O)OC(c2ccc(C3OC(=O)C(C)(C)C(=O)C3(C)C)cc2)C(C)(C)C1=O (stereo unspecified)	2	-4
O=C(NC1CCCCC1)c1cnn2c(C(F)(F)F)cc(-c3ccccc3)nc12	6	-11
O=C(c1ccoc1)N1CCC(n2c(-c3ccco3)nc3cccnc32)C1 (stereo unspecified)	3	-4
Cc1ccc(N2CC(C(=O)NCc3ccccc3)CC2=O)cc1 (stereo unspecified)	-8	-6
CN(C)c1ncncc1N1CCC(C(=O)N2CCN(c3ccccc3F)CC2)CC1	-3	-2
CCCCCCN1C[C@H](n2cc(-c3ccc(F)cc3)nn2)[C@@H](O)C[C@@H]1c1ccccc1	60*	-2
CCOc1cc(C(=O)Nc2cccc(NC(=O)c3ccco3)c2)cc(OCC)c1OCC	20	2
C=CCOc1ccc(C=Nc2ccc(OC)cc2)c(O)c1	0	-2
O=C(O)c1ccc(S(=O)(=O)c2ccccc2)cc1	4	-10
Cc1cccc(N=CC=C2OC(C)(C)C(C)(C)O2)c1	44	-1
CC(CCc1ccc(O)cc1)Nc1ccc2[nH]ncc2c1 (stereo unspecified)	40	1
O=C(O)c1cccc2c1NC(c1ccc(Cl)cc1Cl)C1CC=CC21 (stereo unspecified)	56*	6
CCOc1ccccc1CN1CCCC1c1c(C)noc1C (stereo unspecified)	-10	-6
O=C(c1cccc(OCC2CCCN(C(=O)c3c(F)cccc3Cl)C2)c1)N1CCCC1 (stereo unspecified)	2	-2
COc1cc(C=C2SC(=S)N(c3ccc(O)cc3)C2=O)cc(OC)c1OC	20	-3
COCCn1cc2c3c(cccc31)CN(C(=O)Nc1cccc(F)c1)CC2	3	1
CC1CCCN(c2nc(Nc3ccccc3F)nc(Oc3ccc(F)cc3)n2)C1 (stereo unspecified)	0	0
Cc1ccc2c(c1)NC1(CCN(C(=O)CSCc3ccc(F)cc3)CC1)c1cccn1-2	100*	-7
CCCOc1ccc(C2Nc3ccccc3NC3=C2C(=O)CC(c2cccs2)C3)cc1 (stereo unspecified)	43	-9
Cc1c(CCCN)c2ccccc2n1-c1ccccc1	50*	-6
O=c1[nH]c(-c2ccccc2O)nc2ccccc12	-9	2
